# Source: PubChem
# Many of the other results were omitted from the sample, so hits are more common in it than they were.
# Methyltransferases: Primary Screen for Target Class Profiling of Small Molecule Inhibitors of Methyltransferases; AID 1745853, 2022; calls only at 40 µM; purified enzyme, MTase-Glo SAH luminescence; active compounds read low; actives 3.9% (n = 25,000); call rule not given here
#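 Each enzyme was assayed with SAM and its substrate. SAH formation detected by MTase-Glo luminescence; single-point 40 uM screen[…].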
# MTase-Glo counter: Counterscreen for Target Class Profiling of Small Molecule Inhibitors of Methyltransferases; shares compounds with Methyltransferases; MTase-Glo coupled enzymes, SAH conversion luminescence, no MTase; Potency, µM (highest dose often 57.3 µM), most hits filed as inhibitors; actives 6% (n = 180); AID 1745851, 2022; active = well fitted inhibition curve with a large enough effect
# Calls only; . = inactive; ? = inconclusive; + = active, no number.
SMILES,Methyltransferases,others
Cc1cn2cc(C(=O)N(C)CCO)cc(NC3CCOc4cccc(C)c43)c2n1 (stereo not drawn),.,
O=[S+]1([O-])NCC2(CCN(Cc3ccccn3)CC2)Nc2ccccc21,.,
C=C(C(=O)O)C1CC(OC(=O)CC(C)CC)C2(C)CCCC(=C)C2C1 (stereo not drawn),.,
CN1C(=O)c2cc(NC(=O)c3cccc(Br)c3)ccc2N2CCN=C12,.,
CN1CCN(CC(=O)N2c3ccccc3C(=O)Nc3cccnc32)CC1,.,
O=C1CC2CCCC(C1)N2C(=O)c1cc(F)ccc1Br,.,
CC(C)NC(=O)c1ccc2c(=O)n(C(C)C)c3nn(Cc4ccc(F)cc4)c(=O)n3c2c1,.,
CCCn1c(=O)c2ccccc2n2c(SCC(=O)Nc3ccc(C)c(C)c3)nnc12,.,
COc1ccc(CN2C(=O)c3cc4oc(C)cc4n3CC2(C)C(=O)NC2CCCCCCC2)cc1 (stereo not drawn),.,
COC(=O)COc1cc2oc(=O)cc(-c3ccccc3)c2cc1Cl,.,
CC(C)(C)Sc1c(CC(C)(C)C(=O)O)n(Cc2ccc(Cl)cc2)c2ccc(OCc3ccc4ccccc4n3)cc12,+,
CCc1ccccc1NS(=O)(=O)c1ccc2c(c1)n(C)c(=O)n2C,.,
CN1CCC(N2C[C@@H]3C[C@H]2C(=O)N(CC2CC2)c2ccccc2O3)CC1,+,MTase-Glo counter=.
CC(=O)NC[C@H]1CCN(Cc2ccc(Cl)cc2F)C[C@H]1N(C)C,.,
c1ccc(CN2CCc3c(sc4ncnc(N5CCOCC5)c34)C2)cc1,+,MTase-Glo counter=.
COc1cc(F)ccc1-c1cc(-c2ccc(=O)[nH]c2)c2cncn2c1,+,MTase-Glo counter=?
COCCCNC(=O)c1cnc2c(c1)N(C(=O)Cc1cn(C)c3ccccc13)CCC2,.,
C[C@@H]1O[C@@H](OC2C(CO)OC(OCC3OC(OC(=O)[C@]45CCC(C)(C)CC4C4=CCC6[C@@]7(C)CC[C@@H](O)[C@](C)(C(=O)O)C7CC[C@@]6(C)[C@]4(C)CC5)C(O)C(O)C3O)C(O)C2O)[C@H](O)[C@H](O)[C@H]1O (stereo partly drawn),.,
Cc1nc([C@@H]2CN(C(=O)c3sccc3C)C[C@H]2C(N)=O)n[nH]1,.,
CCNc1nccc(N2CCC(CC(=O)NCC(C)C)CC2)n1,+,MTase-Glo counter=.
O=C(c1cc(-c2ccccc2)n[nH]1)N1CCc2c(nc(-c3ccccc3)[nH]c2=O)C1,+,MTase-Glo counter=.
CCC1(CO)CCCN(CCCOc2ccc(C(N)=O)cc2)C1 (stereo not drawn),.,
c1coc(-c2ccnc3nc(C4CCC4)nn23)c1,.,
COc1ccc(CNC(=O)c2ccc3c(=O)nc4c(-c5cccc(F)c5)n[nH]n4c3c2)cc1OC,.,
CN1CCN(C)c2cnc(-c3cnn(Cc4ccccc4)c3)cc2C1,+,MTase-Glo counter=.
SMILES,Methyltransferases,others
O=C(O)[C@@H]1CN(C(=O)Cc2ccc(O)cc2)C[C@H]1c1cccc(F)c1,.,
Cc1cc(C)c(S(=O)(=O)c2nnn3c2nc(NCCCOC(C)C)c2ccccc23)c(C)c1,.,
CCCCN(C)C(=O)c1c(C)sc2ccn(CCC)c(=O)c12,+,MTase-Glo counter=.
Cc1cccc(N2CCN(C(=O)c3ccc4c(=O)[nH]c5c(C(=O)NC6CCCC6)sc(=S)n5c4c3)CC2)c1C,.,
Cc1cc(C)c(CNC(=O)c2cc(-c3cnn(C)c3C)cc3c2OCCN3C)c(=O)[nH]1,+,MTase-Glo counter=.
CCn1nc(C2CCN(C(=O)CCO)CC2)nc1-c1cnc(N)c(-c2nnc(C(C)(C)C)o2)n1,.,
O=C(Nc1ccc2c(c1)OCCO2)N1CCCCC1c1nc(CCOCC2CC2)no1 (stereo not drawn),.,
O=C1CCCN1CCCNc1nc2c(S(=O)(=O)c3ccc(Br)cc3)nnn2c2ccccc12,.,
CCC(CC)C(=O)Nc1sc2c(c1C#N)CCC(C(C)(C)CC)C2 (stereo not drawn),.,
O=C(Cn1nc2n(Cc3ccccc3)c(=O)c3ccccc3n2c1=O)c1cccc(Cl)c1,.,
CC1=C2C[C@@]3(C)C(CCC[C@@H]3C)C(O)C2(O)OC1=O (stereo partly drawn),.,
CN1C2CCC1CC(OC(=O)c1c[nH]c3ccccc13)C2 (stereo not drawn),.,
COc1ccc([C@@H](NC(=O)c2coc3ccccc23)C2CC(O)C2)cn1 (stereo partly drawn),.,
CN(CCN1C(=O)c2cc3occc3n2CC1(C)C(=O)NC1CCCCC1)C1CCCCC1 (stereo not drawn),.,
Cn1cc(Nc2ccc(Cl)cc2)c2nc(CN3CC[S+](=O)([O-])CC3)cn2c1=O,.,
COc1ccc(C(=O)N(CCC(C)C)Cc2nc(C)c(C)n2Cc2ccccc2C)c(OC)c1,+,
Cn1cc(-c2ccc3c(c2)CCN3C(=O)Cc2cccc(C(F)(F)F)c2)c2c(N)ncnc21,.,
Cc1cccc(NC(=O)N2CCn3c(C)ccc3C2C(C)C)c1C (stereo not drawn),.,
CN1CCCC2(CC1)CCN(C(=O)c1ccc(C#CC(C)(C)O)cc1)CC2,.,
CCOC(=O)c1cc2n(n1)CC(C)(C(=O)NCc1ccc(F)cc1)N(c1ccc(C)cc1C)C2=O (stereo not drawn),.,
CC(CCc1ccc(O)cc1)O[C@@H]1O[C@H](CO[C@@H]2OC(CO)[C@H](O)[C@H]2O)[C@@H](O)[C@H](O)[C@H]1O (stereo partly drawn),.,
CCC(C)C(=O)OC[C@H]1O[C@H](O[C@H]2O[C@H](CO)[C@@H](O)[C@H](O)[C@H]2O)[C@H](O)[C@@H](O)[C@@H]1O (stereo partly drawn),.,
COc1ccc(/C=C\C(=O)O)c(O[C@@H]2O[C@H](CO)[C@@H](O)[C@H](O)[C@H]2O)c1,.,
Cn1c2c(c3ccccc31)C(C(=O)NCc1ccc(F)cc1)N(c1ccc(F)cc1)C(=O)CS2 (stereo not drawn),.,
CN(CCO)C(=O)c1cn2cc(-c3cccs3)n(CC3CC3)c(=O)c2n1,.,
SMILES,Methyltransferases,others
CC(C)=CC/C=C(\C)[C@H]1CC[C@]2(C)[C@@H]1[C@H](O)C[C@@H]1[C@@]3(C)CC[C@H](O)C(C)(C)[C@@H]3[C@@H](O[C@@H]3O[C@H](CO)[C@@H](O)[C@H](O)[C@H]3O)C[C@]12C,.,
C=C1C(=O)O[C@H]2[C@H]1[C@@H](OC(=O)C(C)CO)C[C@@]1(C)[C@H](O)CCC(=O)[C@H]21 (stereo partly drawn),.,
O=C(NCC1CCN(c2cc(-c3ccccc3)[nH]n2)CC1)c1ccc2nc[nH]c2c1,.,
Cc1cnc(C(=O)N2CC[C@H](CO)[C@H](NC(=O)C3CC3)C2)cn1,.,
COc1ccc(-c2cc3nc4c(c(=O)n3[nH]2)CN(C(=O)CN(C)S(=O)(=O)c2cnc[nH]2)CC4)cc1,+,MTase-Glo counter=.
CCCCN1C(=O)c2ccccc2C(C(=O)NC2CC2)C12CCCCC2 (stereo not drawn),.,
Cc1c(C(=O)N[C@H](c2cnn(C)c2)C2CC(O)C2)sc2nc[nH]c(=O)c12 (stereo partly drawn),.,
CC12CC(O)C(O)C=C1c1cc(O)cc(O)c1C(=O)O2 (stereo not drawn),.,
COc1ccc(-c2cc(N3CCCC(NC(=O)C4CCCC4)C3)n[nH]2)cc1 (stereo not drawn),.,
CC(C)(C)CC(=O)N[C@H]1CO[C@H]2[C@@H]1OC[C@H]2OCC(N)=O,.,
COCC1CN(C(C)=O)CC12CCN(C(=O)CC1CCCCC1)CC2 (stereo not drawn),.,
Oc1ccc(NCCN2CCCC2)cc1,+,MTase-Glo counter=.
O=C(NCc1cccc(F)c1)c1nc2c(o1)CCN(CC1CCCC1)CC2,+,MTase-Glo counter=.
